According to the supplement of paper PMC10849652:
About 8,800 targets were measured; listed, in parts, are those with a hit and a random draw of the rest. About 0.5% of all pairs of compound and target were hits. Unmarked numbers belong to inactive results.

The targets below were run with CC1=C2C(=CC=C1)N=C(N(C2=O)C3=CC=CC=C3C)CN4C=NC5=C(N=CN=C54)N (assay: log2 fold change, soluble protein after heating vs DMSO (PISA); higher = thermal stabilisation; K562 lysate, 10 uM; active = over 0.2 and 3.5 SD of the protein, either way, in both replicates (recomputed)).
In short: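 K562 pellets were dounce-homogenised in PBS pH 7.4 containing 1 mM MgCl2, and the crude extract, at 1 mg/mL protein, was exposed to 10 μM compound for 30 min. Aliquots were heated for 3 min across 48°C-58°C, pooled, brought to 0.5% NP-40 at 4°C and spun at 21,000xg for 90 min, with the supernatant taken as soluble protein. TMTpro 16plex LC-MS/MS with equalised channel sums quantified that protein. Values are log-two fold changes in thermal stability relative to solvent controls, taken from duplicates.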

UniProt P26583, sequence (P26583 whole entry, looked up): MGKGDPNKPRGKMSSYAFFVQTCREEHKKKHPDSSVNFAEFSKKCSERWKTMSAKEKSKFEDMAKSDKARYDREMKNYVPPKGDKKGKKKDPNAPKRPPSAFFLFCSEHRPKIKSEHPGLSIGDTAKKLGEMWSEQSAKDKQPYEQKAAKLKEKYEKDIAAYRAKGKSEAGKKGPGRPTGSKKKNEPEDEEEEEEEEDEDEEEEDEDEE
UniProt Q9H6K1, sequence (Q9H6K1 whole entry, looked up): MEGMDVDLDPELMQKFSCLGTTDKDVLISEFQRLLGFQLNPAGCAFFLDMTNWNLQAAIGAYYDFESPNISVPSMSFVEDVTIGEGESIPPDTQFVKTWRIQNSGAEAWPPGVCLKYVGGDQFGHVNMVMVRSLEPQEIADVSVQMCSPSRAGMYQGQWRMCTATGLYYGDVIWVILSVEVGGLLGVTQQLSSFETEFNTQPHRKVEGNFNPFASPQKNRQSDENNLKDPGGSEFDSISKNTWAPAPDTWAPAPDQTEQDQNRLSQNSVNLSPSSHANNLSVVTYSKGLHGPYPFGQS
UniProt Q92805, sequence (Q92805 whole entry, looked up): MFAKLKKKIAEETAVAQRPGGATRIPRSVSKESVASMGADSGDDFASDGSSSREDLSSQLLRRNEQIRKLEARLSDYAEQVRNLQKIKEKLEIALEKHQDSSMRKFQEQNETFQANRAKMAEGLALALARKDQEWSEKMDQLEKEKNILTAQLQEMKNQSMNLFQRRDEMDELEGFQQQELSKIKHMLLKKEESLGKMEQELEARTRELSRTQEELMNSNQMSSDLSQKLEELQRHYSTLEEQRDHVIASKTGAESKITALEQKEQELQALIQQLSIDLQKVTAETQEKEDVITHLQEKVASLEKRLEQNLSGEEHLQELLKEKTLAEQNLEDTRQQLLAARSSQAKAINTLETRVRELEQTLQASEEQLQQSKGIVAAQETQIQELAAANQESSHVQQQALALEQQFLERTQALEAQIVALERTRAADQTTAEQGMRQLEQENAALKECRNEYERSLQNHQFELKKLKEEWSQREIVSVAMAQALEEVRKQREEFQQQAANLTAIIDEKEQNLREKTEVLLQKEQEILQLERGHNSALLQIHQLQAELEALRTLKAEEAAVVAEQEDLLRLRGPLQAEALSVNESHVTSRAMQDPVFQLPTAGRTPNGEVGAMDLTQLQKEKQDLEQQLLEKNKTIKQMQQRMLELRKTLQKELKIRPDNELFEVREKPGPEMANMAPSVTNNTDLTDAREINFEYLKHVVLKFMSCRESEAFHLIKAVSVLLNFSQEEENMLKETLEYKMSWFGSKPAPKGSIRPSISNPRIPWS
UniProt Q8N201, sequence (Q8N201 whole entry, looked up): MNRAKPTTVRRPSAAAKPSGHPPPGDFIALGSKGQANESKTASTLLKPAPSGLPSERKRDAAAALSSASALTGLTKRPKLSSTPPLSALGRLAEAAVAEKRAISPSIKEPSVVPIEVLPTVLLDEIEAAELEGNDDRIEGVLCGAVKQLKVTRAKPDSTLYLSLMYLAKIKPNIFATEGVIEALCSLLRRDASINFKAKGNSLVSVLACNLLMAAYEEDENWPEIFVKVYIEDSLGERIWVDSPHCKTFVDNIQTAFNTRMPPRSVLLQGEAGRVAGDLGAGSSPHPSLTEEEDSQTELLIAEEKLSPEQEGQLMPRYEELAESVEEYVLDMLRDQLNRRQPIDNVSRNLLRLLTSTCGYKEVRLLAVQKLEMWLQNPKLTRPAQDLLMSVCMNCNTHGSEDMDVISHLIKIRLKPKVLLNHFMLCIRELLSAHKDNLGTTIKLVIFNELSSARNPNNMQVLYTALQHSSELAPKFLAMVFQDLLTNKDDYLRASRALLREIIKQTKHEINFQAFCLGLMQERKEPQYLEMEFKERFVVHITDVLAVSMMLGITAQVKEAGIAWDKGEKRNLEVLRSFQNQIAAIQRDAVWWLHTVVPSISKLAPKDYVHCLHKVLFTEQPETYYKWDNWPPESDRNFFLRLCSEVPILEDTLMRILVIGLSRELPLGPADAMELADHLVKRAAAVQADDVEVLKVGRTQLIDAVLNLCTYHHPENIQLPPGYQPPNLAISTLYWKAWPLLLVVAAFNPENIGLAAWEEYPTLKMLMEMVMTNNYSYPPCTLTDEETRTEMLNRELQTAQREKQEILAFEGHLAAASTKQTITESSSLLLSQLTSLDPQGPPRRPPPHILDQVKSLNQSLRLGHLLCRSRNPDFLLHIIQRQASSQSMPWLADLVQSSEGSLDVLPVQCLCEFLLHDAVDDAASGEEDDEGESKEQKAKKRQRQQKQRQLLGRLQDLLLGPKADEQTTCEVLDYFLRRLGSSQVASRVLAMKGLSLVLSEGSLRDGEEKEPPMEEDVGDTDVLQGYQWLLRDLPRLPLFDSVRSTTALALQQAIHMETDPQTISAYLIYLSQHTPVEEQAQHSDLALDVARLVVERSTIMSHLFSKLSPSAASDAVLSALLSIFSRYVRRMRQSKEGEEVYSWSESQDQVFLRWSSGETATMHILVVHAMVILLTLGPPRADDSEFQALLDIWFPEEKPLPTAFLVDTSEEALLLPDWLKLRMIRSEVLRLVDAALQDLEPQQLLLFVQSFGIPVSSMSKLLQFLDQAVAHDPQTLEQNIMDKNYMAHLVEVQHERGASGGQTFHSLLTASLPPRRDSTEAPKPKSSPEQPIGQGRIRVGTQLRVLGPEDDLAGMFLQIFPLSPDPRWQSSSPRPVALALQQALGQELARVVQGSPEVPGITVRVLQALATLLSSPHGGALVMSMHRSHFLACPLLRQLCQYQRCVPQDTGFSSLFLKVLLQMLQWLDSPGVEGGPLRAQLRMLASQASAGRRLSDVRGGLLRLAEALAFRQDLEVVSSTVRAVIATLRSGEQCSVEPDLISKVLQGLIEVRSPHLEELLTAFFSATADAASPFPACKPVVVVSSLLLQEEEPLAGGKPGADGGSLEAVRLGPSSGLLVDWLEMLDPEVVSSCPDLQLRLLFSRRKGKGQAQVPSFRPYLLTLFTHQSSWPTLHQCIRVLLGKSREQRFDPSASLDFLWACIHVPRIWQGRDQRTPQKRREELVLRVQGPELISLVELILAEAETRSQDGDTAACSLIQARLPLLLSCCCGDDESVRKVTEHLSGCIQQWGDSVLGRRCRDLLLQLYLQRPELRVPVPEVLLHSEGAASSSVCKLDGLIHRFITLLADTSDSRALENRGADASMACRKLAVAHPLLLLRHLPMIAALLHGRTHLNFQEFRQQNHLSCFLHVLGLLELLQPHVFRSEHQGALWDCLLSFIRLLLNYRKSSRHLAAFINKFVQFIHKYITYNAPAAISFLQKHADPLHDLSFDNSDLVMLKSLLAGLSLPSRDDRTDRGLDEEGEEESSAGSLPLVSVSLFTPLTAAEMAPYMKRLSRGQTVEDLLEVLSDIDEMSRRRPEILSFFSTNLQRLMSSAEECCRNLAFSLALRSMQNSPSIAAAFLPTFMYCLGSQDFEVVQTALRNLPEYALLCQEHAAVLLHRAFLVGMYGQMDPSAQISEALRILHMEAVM
UniProt P52789, sequence (P52789 whole entry, looked up): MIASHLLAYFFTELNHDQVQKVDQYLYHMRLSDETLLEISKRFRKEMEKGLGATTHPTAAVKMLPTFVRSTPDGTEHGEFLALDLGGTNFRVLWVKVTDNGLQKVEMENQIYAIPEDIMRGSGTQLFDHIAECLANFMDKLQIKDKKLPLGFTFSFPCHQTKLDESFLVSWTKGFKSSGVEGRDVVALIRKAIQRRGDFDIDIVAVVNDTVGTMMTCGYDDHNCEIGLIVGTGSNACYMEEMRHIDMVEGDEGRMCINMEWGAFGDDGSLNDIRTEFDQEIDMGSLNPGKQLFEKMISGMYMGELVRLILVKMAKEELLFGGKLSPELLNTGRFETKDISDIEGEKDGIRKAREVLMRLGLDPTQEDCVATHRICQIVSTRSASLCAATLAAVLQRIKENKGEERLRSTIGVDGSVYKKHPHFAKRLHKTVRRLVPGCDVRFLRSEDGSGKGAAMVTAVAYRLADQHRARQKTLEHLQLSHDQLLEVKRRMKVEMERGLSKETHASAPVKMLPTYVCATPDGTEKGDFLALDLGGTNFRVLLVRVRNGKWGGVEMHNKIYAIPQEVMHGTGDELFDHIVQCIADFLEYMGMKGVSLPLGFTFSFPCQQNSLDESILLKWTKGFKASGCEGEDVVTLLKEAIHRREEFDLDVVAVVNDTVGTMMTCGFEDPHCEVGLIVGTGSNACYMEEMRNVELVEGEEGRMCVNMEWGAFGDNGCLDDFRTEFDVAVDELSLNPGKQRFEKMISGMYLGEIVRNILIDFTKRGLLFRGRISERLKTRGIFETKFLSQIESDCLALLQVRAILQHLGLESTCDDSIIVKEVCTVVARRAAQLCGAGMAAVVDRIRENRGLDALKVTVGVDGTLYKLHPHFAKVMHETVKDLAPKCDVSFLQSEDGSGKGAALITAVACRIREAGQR
UniProt Q99871, sequence (Q99871 whole entry, looked up): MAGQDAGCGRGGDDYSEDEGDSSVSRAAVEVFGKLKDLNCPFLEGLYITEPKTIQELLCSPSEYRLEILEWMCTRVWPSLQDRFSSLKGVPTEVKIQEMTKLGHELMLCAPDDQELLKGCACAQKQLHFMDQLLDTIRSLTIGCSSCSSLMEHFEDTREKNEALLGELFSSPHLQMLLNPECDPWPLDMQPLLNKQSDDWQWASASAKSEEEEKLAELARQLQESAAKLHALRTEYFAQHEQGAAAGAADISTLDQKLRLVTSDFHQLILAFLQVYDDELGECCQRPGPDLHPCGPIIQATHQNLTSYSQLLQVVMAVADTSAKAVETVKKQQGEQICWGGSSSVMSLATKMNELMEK
UniProt P82970, sequence (P82970 whole entry, looked up): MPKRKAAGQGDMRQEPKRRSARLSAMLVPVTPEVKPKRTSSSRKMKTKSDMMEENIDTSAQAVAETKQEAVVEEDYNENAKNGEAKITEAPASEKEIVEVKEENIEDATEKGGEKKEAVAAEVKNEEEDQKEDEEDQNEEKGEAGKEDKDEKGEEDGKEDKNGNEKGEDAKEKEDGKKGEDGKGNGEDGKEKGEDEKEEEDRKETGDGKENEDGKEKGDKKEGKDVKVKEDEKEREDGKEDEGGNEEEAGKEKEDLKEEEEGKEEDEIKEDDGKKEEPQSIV

Target	log2 fold change
HK2 (UniProt P52789)	0.043
IGF2BP3 (UniProt O00425)	0.009
INPPL1 (UniProt O15357)	-0.021
HMGB2 (UniProt P26583)	-0.03
ILRUN (UniProt Q9H6K1)	0.03
HMGA1 (UniProt P17096)	0.011
HDAC3 (UniProt O15379)	0.006
HAUS3 (UniProt Q68CZ6)	0.051
HDLBP, A0A024R4E5	0.017
IFNGR1 (UniProt P15260)	0.142
ILKAP (UniProt Q9H0C8)	-0.013
HMGCS1 (UniProt Q01581)	0.02
HMGN5 (UniProt P82970)	-0.008
GOLGA1 (UniProt Q92805)	0.026
INTS14 (UniProt Q96SY0)	-0.038
INTS10 (UniProt Q9NVR2)	0.023
GPA33 (UniProt Q99795)	0.006
HAUS7 isoform 2 (UniProt Q99871)	0.019
IRAK4 (UniProt Q9NWZ3)	0.022
GOLPH3L (UniProt Q9H4A5)	0.022
INTS1 (UniProt Q8N201)	-0.045
GMIP (UniProt Q9P107)	-0.04
IARS2 (UniProt Q9NSE4)	-0.006
GLUL (UniProt P15104)	-0.085
